Screens (PubChem)
ROMK primary: modulators of human ROMK potassium channel; B-score at 10 µM; 130,000 compounds, 2% hits; P48048; Tet-inducible ROMK, thallium flux fluorescence; actives lie on both sides;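 active = signal ratio slope over the read window, or its plate-corrected B-score, at least 3 SD from the plate mean, either direction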;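 note: B-score of the F/F0 ratio slope over 7 to 12 s after thallium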
RAM inhibit: yeast RAM network inhibition; S. cerevisiae dse1pr::URA3 reporter, 5-FOA growth OD615, 2 d; analog-sensitive cbk1-as2 kinase mutant strain; inhibition, % at 50 µM; 190,000 compounds, 1.8% hits; AID 868;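 active = inhibition above a set limit, 3 SD over mean compound inhibition, cut at about 8.4% in these data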;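 note: 0% = DMSO-only wells with no growth and 100% = 10 µM 1-NA-PP1 full growth; inhibition rescues growth on 5-FOA so higher OD means more RAM inhibition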
S1P3 antag: S1P3 (human) receptor antagonism; CHO S1P3 NFAT-BLA reporter, FRET fluorescence, antagonist mode; inhibition, % at 4.98 µM; 170,000 compounds, 0.27% hits; AID 485;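 active = inhibition above the plate cutoff, the mean inhibition of test wells on that plate plus 3 SD, cut at about 28% in these data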;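 note: cells challenged with S1P at its EC80 of 0.8 µM; blue over green emission ratio from cleaved BLA substrate after 4 h stimulation; 0% = S1P-stimulated wells and 100% = unstimulated DMSO-only wells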
Target sequence (Q99500 whole entry, looked up): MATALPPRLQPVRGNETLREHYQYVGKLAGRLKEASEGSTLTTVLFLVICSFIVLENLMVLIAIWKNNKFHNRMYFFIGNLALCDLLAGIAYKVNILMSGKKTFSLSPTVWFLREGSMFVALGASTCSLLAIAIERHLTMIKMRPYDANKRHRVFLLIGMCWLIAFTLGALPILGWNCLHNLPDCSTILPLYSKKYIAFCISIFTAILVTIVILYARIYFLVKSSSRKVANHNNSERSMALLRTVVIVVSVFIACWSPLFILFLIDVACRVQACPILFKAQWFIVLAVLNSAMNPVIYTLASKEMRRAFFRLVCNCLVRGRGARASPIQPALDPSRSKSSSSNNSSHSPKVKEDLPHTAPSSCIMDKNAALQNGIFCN
KCC2 mod: modulates chloride dependent transport by human KCC2. Q9H2X9. KCC2 cells, thallium flux FluoZin-2 fluorescence. B-score of Tl+ flux slope (higher = more flux/activation; lower = inhibition) at 10 µM. 190,000 compounds, 2.2% hits. AID 1456;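 active = thallium flux slope and its plate-corrected score both differing from the plate sample mean at a set confidence after two filtering rounds, in either direction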;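 note: slope of fluorescence scaled to starting intensity during 10 to 20 s after thallium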
S1P4 antagonist: blocks the human S1P4 receptor; O95977; S1P4-expressing cells, antagonist mode, reporter read-out; inhibition, % at 4.98 µM; 220,000 compounds, 0.26% hits; AID 1510; in the data active = inhibition above about 29%;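 note: 0% = wells stimulated with agonist and 100% = vehicle wells without agonist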
S1P4 agonist: human S1P4 receptor agonism; O95977; 220,000 compounds, 0.35% hits; S1P4-expressing cell line, agonist reporter assay; activation, % at 4.98 µM; in the data active = activation above about 11%;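 note: 0% = DMSO vehicle and 100% = reference agonist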
An asterisk follows results filed as active; / = no result shown. A selection: hits, their analogues and other compounds. The true share with any hit is near 5.1%.

SMILES	ROMK primary	RAM inhibit	S1P3 antag	KCC2 mod	S1P4 antagonist	S1P4 agonist
O=C(Nc1nnc(C2CC2)s1)C1CC(=O)N(c2ccc3c(c2)OCCO3)C1 (centres undefined)	0.429	0.3	1.9	-0.584	-13.4	1.5
CCn1c(=S)[nH]c2scc(-c3cccs3)c2c1=O	12.8*	3.9	-37.1	59.9*	-12.3	-1.4
Cc1cccc(/N=C/c2c(O)n(Cc3ccc4c(c3)OCO4)c(=O)c3ccccc23)n1	0.115	3.4	-3.6	0.075	-2.2	0.3
N#Cc1c(/N=C/c2cccs2)sc2c1CCCCC2	/	0.6	56.9*	0.0198	-17.2	1.6
O=C(CSc1ccc2c(c1)OCCO2)NCCc1ccc(Cl)cc1Cl	/	8.4*	-7.3	-0.52	4.1	-3.0
O=c1c2ccc(Cl)cc2[nH]c(=S)n1CCC1=CCCCC1	-0.309	2.5	-8.3	36.6*	-15.7	-0.8
O=C(CN(c1ccc(Cl)cc1)S(=O)(=O)c1ccc(Cl)c([N+](=O)[O-])c1)NCCc1ccccc1	1.51	8.4*	15.0	-0.47	-16.6	0.0
Cc1c(C)n(CC(O)CN2CCCCCC2)c2ccccc12 (centres undefined)	-2.06*	0.2	29.5	0.943	9.9	0.4
O=C(NCc1cccnc1)c1ccc(NC(=O)c2cccc([N+](=O)[O-])c2)cc1	/	0.2	-19.9	/	-2.1	0.4
CCOC(=O)c1ccc2c(c1)C1C=CCC1C(C(=O)O)N2 (centres undefined)	/	9.7*	13.5	0.0135	-13.8	-0.8
CCCOc1ccc(C(=O)Nc2ccc(S(=O)(=O)Nc3cc(C)nc(C)n3)cc2)cc1	/	/	-1.4	-0.944	-1.3	0.4
Cc1cc([N+](=O)[O-])ccc1NCc1ccc2ccccc2c1	0.0168	9.8*	/	-0.68	-1.9	0.9
CC(O)CNC12CC3CC(CC(C3)C1)C2 (centres undefined)	0.856	2.0	-11.3	0.828	8.7	3.0
Cc1cccc(OCC(=O)NC(=S)N2CCCc3ccccc32)c1	-0.927	1.9	/	23.3*	-15.0	1.6
CN1/C(=C\C=N\O)C(C)(C)c2ccccc21	0.986	-0.7	-10.2	-0.155	-3.9	2.5
COc1cccc(C(=O)Oc2cc(N)n(S(=O)(=O)c3ccc(C)cc3)n2)c1OC	/	9.1*	-27.0	-2.42	-2.7	1.6
O=Cc1ccc(OCC(=O)N2CCOCC2)cc1	0.405	-0.4	-5.1	0.216	-2.7	0.5
COc1ccccc1NC(=S)NCCC(c1ccccc1)c1ccccc1	0.0623	9.8*	1.6	-0.278	8.9	-1.2
CCCn1c(NC(=O)C2COc3ccccc3O2)nc2ccccc21 (centres undefined)	/	8.6*	3.5	0.838	-24.5	1.7
CC1=C(C)/C(=N\OS(=O)(=O)c2ccc(C)cc2)C=CC1=O	-1.24	-0.3	0.3	-1.24	43.3*	0.6
CCc1ccc2oc(=O)cc(CN(C)Cc3ccccc3)c2c1	-3.13*	0.1	-24.5	-1.12	4.4	0.5
COc1cc(NC(=O)C(=O)NCCN2CCNCC2)c(OC)cc1Cl	-0.835	0.1	-5.9	-0.359	14.7	-0.1
CNCC/C=C1/c2ccccc2CSc2ccccc21	-4.86*	4.0	/	-0.177	14.8	-0.2
CCOc1ccccc1C1CC(=O)NC2=C1C(=O)CCC2 (centres undefined)	4.71*	1.0	-26.6	/	12.0	0.3
OCCN1CCN(CCCc2c3c(cc4c2CCC4)CCC3)CC1	-1.3	2.7	0.9	-0.0424	-22.8	0.6
SMILES	ROMK primary	RAM inhibit	S1P3 antag	KCC2 mod	S1P4 antagonist	S1P4 agonist
O=C(N/N=C/c1ccccc1Cl)c1nc2ccc([N+](=O)[O-])cc2c(=O)[nH]1	0.622	10.2*	8.8	2.22	-11.9	-0.4
O=C(CNc1cccc2ccccc12)N/N=C/c1ccc(C(=O)O)cc1	0.601	10.5*	-4.3	0.285	-28.3	-0.4
C=CCn1c(=S)[nH]c2scc(-c3ccc(C)o3)c2c1=O	7.49*	5.2	-16.9	61*	-1.0	-1.4
Cc1n(CC(O)COC2CCCCC2)c2ccccc2[n+]1C (centres undefined)	0.00922	-1.0	/	0.0146	6.9	0.2
C=CC(C)(C)c1cc2cc3ccoc3cc2oc1=O	0.0255	0.0	4.7	1.23	10.7	-0.4
CN(C)c1ccc(NC(=O)c2sc(SCC(=O)Nc3ccc(Br)cc3)nc2N)cc1	/	8.7*	/	/	-11.6	0.7
COc1ccc(-c2coc3cc(OC)cc(O)c3c2=O)cc1	/	5.0	/	0.00575	-4.1	-2.6
CCOc1ccc(NC(=O)COC(=O)C2(C)CC2(Cl)Cl)c([N+](=O)[O-])c1 (centres undefined)	-1.52	9.1*	2.5	-0.562	6.2	1.6
O=C(Oc1c(Cl)cc(Cl)c2cccnc12)c1cccc([N+](=O)[O-])c1	-0.287	-0.6	0.5	51*	-10.1	0.2
COc1ccc(CCn2c(C)nc3c(c(=O)c4ccccc4n3C)c2=O)cc1	/	-0.2	2.0	-1.26	-11.9	0.5
CSCCC(NC(=O)OC(C)(C)C)C(=O)Oc1ccc2c(=O)c(-c3ccc4c(c3)OCCO4)coc2c1 (centres undefined)	/	8.7*	/	/	-12.3	-0.5
Cc1ccc(S(=O)(=O)N2CCC(C(=O)N3Cc4ccccc4C3)CC2)cc1	/	1.5	-3.8	-0.129	-10.1	-0.2
COc1ccccc1/C=C/C(=O)OCC(=O)Nc1cc(C(F)(F)F)ccc1N1CCOCC1	/	4.6	4.8	-0.188	-8.6	-0.3
O=C(c1ccc2ccccc2n1)N1CCN(c2ccccc2O)CC1	/	1.2	/	-0.647	-4.7	0.0
O=C(c1ccc([N+](=O)[O-])c(CS(=O)(=O)c2ccc(Cl)cc2)c1)N1CCCC1	-1.2	-0.6	-13.4	0.784	-0.3	-1.4
N#Cc1c2nc3ccccc3nc2n2cc(NC(=O)c3ccc(F)cc3)ccc12	/	9.8*	0.8	0.689	-25.1	-0.4
NC(=O)c1cccc(S(=O)(=O)N2CCCCC2)c1	0.382	-1.1	-16.6	0.585	-39.0	0.7
Cc1ncc(CN2CCC(CO)(CCc3ccccc3)CC2)s1	0.337	-1.0	-6.2	0.0504	-0.2	1.0
O=C(CN(c1cccc([N+](=O)[O-])c1)S(=O)(=O)c1ccccc1)N(Cc1ccccc1)Cc1ccccc1	-0.483	8.6*	-8.0	-1.53	-12.4	0.6
CC(=O)c1ccc(N2CCN(c3ncc(C(F)(F)F)cc3Cl)CC2)cc1	1.53	2.5	/	0.336	-9.8	1.6
